For assay [1], the system named is Human papillomavirus type 1a protein E7 (residues 44-93). As to the kind of experiment: small molecules binding HPV E7 44-93 – biochemical, small-molecule microarray, residues 44-93, 635 nm fluorescence, primary screen (AID 1108).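 Also: E7 fragment applied at 1 µg/mL in TBST for 1 h at 4 C; score combines spot fluorescence with its signal to noise ratio.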 To be noted: fluorescence 635 nm, higher = more signal.
Assay [2] is described as follows: hepatitis C replication reporter changes, two-sided – Huh7 cells, luciferase reporter, HCV replication inhibitor project, primary screen (AID 1109).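 Also: huh7 hepatoma cells harbouring a luciferase neomycin HCV replicon reporter; luciferase luminescence as measure of HCV replicon replication; test concentration not given here.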 The following applies: Huh7 HCV replicon luciferase reporter, 48 h; higher = more signal.
Assay [3] deals with Left-right determination factor 2 (Homo sapiens) (UniProt O00292). As to the kind of experiment: small molecules binding LEFTY2 protein – biochemical, small-molecule microarray, 635 nm fluorescence scan, primary screen (AID 1110). To be noted: higher = more signal.
For assay [4], the target named is Calmodulin-1 (Homo sapiens) (UniProt P0DP23). Nature of the assay: small molecules binding calmodulin-1 with EGTA – biochemical, small-molecule microarray, Cy5-labelled CALM1, profiling panel (AID 1111).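 Also: labelled calmodulin applied in Tris saline Tween buffer holding calcium plus EGTA and DTT.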 To be noted: Cy5-CALM1 binding fluorescence, higher = more signal.
Assay [5] has the same target. As to the kind of experiment: small molecules binding Ca-loaded calmodulin-1 – biochemical, small-molecule microarray, Cy5-labelled CALM1, plus calcium, artefact control for SMM control-protein annotation, profiling panel (AID 1112).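 Also: score merges spot fluorescence with signal to noise from triplicate slides.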 The following applies: Cy5-CALM1 binding fluorescence, higher = more signal.
Assay [6] in a line: probe aWnt5a binding to arrayed compounds – biochemical, biotinylated probe, 635/667 nm fluorescence, primary screen (AID 1113).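 Also: score merges 667 nm fluorescence intensity with signal-to-noise per printed feature.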 To be noted: small-molecule microarray, higher = more signal.
Assay [7] can be described thus: probe aShh binding to arrayed compounds – biochemical, biotinylated probe, 635/667 nm fluorescence, primary screen (AID 1114).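 Also: probe is biotin-labelled aShh protein from a stem cell growth factor screen; measures binding of labelled protein to compounds printed on the slide; score merges feature fluorescence at 667 nm with signal-to-noise.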 To be noted: small-molecule microarray, higher = more signal.
The nature of assay [8]: probe aNog binding to arrayed compounds – biochemical, biotinylated probe, 635/667 nm fluorescence, primary screen (AID 1115).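 Also: probe is biotinylated aNog protein used at 0.15 µg/mL for 1 h at 4 C; z-score combines 667 nm fluorescence of each spot with its signal to noise.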 To be noted: small-molecule microarray, higher = more signal.
Assay [9] deals with Torsin-1A-interacting protein 1 (Homo sapiens) (UniProt Q5JTV8). As to the kind of experiment: compound microarray binding of lysate hLAP1 – cell lysate, small-molecule microarray, COS7 lysate, 635/667 nm fluorescence, primary screen (AID 1116). To be noted: 635 nm fluorescence, higher = more signal.
The target of assay [10] is Alpha-bungarotoxin (Bungarus multicinctus) (UniProt P60615). Nature of the assay: compounds binding labelled alpha-BTX control protein – biochemical, small-molecule microarray, Alexa647 label, 635/667 nm fluorescence, artefact control for SMM control protein annotation, profiling panel (AID 1117). The following applies: alpha-BTX-A647 binding fluorescence, higher = more signal.

Assay [11] addresses Albumin (Bos taurus) (UniProt P02769). As to the kind of experiment: compounds binding labelled BSA control protein – biochemical, small-molecule microarray, Alexa647 label, 635/667 nm fluorescence, artefact control for SMM control protein annotation, profiling panel (AID 1118).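 Also: score merges 667 nm emission intensity and signal-to-noise per printed compound spot.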 The following applies: BSA-A647 binding, fluorescence 635 nm, higher = more signal.
A short description of assay [12]: probe aXIP binding to arrayed compounds – biochemical, NeuroSMM set, 635/667 nm fluorescence, primary screen (AID 1119).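 Also: probe is the protein aXip251-270 applied at 1 µg/mL to compound-printed slides; binding of probe to printed compounds measured as 667 nm fluorescence plus signal to noise.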 To be noted: small-molecule microarray, higher = more signal, called active from +8 up or from −8 down.
Assay [13] is described as follows: probe aNOTCH3 binding on compound microarray – biochemical, small-molecule microarray, 635/667 nm fluorescence, primary screen (AID 1120).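 Also: probe is a biotin-tagged antibody raised against NOTCH3 rather than NOTCH3 protein; score merges spot fluorescence near 667 nm with spot signal to noise.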 The following applies: higher = more signal.
A short description of assay [14]: probe aNOTCH2 binding on compound microarray – biochemical, small-molecule microarray, 635/667 nm fluorescence, primary screen (AID 1121).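 Also: score merges feature fluorescence read at 667 nm with its signal to noise.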 To be noted: higher = more signal.
Assay [15] concerns the target Carbonic anhydrase 2 (Homo sapiens) (UniProt P00918). Nature of the assay: compounds binding carbonic anhydrase 2 – biochemical, small-molecule microarray, Alexa647-labelled CAII, profiling panel (AID 1122). To be noted: CAII-A647 binding fluorescence, higher = more signal.
Assay [16] in a line: COS7 lysate on small-molecule microarray, probe aHis, 635 nm (AID 1123).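 Also: z-score combines 667nm fluorescence intensity with signal-to-noise per printed compound spot.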 The following applies: COS7 cell lysate, fluorescence, higher = more signal.
Assay [17] is described as follows: probe aLAP1 signal on lysate-treated microarray – cell lysate, small-molecule microarray, COS7 lysate, primary screen (AID 1124).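 Also: lysate comes from COS7 cells expressing LAP1 and is applied at 0.3 µg/mL; score merges spot fluorescence near 667 nm with signal-to-noise over triplicate slides.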 The following applies: probe aLAP1, fluorescence, higher = more signal.
The subject of assay [18] is Sam68 (KHDRBS1). Nature of the assay: compounds binding KHDRBS1 protein – biochemical, small-molecule microarray, 635 nm fluorescence, primary screen (AID 1125).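 Also: score merges 667 nm channel intensity with signal to noise over triplicate slides.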 To be noted: higher = more signal.
For assay [19], the system named is Chordin-like protein 2 (CHRDL2). As to the kind of experiment: compounds binding chordin-like 2 – biochemical, small-molecule microarray, 635 nm fluorescence, primary screen (AID 1126).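 Also: printed compound slides probed with Chrdl2 protein at 4 µg/mL for 1 h at 4 C; score merges 667 nm emission intensity with signal to noise over three replicate slides.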 To be noted: fluorescence 635 nm, higher = more signal.
Assay [20] addresses Concanavalin-A (Canavalia ensiformis) (UniProt P02866). Nature of the assay: compounds binding concanavalin A lectin – biochemical, small-molecule microarray, Alexa647 label, 635 nm, artefact control for SMM control protein annotation, primary screen (AID 1127).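 Also: z combines 667 nm emission intensity with signal-to-noise across three replicate slides.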 To be noted: ConA-A647 binding fluorescence, higher = more signal.

The source made the active and inactive calls.

These results are taken from PubChem BioAssay.

Chain of Albumin (Bos taurus) (P02769 whole entry, looked up): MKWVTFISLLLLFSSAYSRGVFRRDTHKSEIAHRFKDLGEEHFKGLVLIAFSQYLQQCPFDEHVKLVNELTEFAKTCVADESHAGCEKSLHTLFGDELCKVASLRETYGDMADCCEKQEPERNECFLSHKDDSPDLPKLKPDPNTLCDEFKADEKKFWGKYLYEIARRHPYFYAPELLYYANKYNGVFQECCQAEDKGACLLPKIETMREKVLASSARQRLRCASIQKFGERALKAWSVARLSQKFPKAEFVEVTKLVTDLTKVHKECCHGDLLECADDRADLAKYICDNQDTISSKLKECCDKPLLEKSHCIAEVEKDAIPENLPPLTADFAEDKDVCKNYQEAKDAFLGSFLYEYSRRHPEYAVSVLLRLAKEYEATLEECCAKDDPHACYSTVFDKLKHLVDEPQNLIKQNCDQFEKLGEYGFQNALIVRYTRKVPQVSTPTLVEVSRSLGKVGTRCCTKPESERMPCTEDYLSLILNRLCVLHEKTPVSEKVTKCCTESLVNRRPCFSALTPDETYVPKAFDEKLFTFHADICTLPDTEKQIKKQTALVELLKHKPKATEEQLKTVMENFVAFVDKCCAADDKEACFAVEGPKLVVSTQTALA
Chain of Left-right determination factor 2 (Homo sapiens) (O00292 whole entry, looked up): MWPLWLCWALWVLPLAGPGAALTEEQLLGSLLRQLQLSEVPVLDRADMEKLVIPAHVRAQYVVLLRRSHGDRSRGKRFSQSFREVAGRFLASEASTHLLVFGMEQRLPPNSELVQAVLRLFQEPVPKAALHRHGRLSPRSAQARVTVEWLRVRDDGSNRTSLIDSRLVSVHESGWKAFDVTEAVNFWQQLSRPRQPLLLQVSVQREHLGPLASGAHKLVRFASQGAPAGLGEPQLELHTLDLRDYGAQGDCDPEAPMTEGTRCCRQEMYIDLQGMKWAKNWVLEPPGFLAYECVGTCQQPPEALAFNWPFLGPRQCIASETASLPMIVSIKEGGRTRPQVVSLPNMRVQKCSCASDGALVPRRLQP
Chain of Torsin-1A-interacting protein 1 (Homo sapiens) (Q5JTV8 whole entry, looked up): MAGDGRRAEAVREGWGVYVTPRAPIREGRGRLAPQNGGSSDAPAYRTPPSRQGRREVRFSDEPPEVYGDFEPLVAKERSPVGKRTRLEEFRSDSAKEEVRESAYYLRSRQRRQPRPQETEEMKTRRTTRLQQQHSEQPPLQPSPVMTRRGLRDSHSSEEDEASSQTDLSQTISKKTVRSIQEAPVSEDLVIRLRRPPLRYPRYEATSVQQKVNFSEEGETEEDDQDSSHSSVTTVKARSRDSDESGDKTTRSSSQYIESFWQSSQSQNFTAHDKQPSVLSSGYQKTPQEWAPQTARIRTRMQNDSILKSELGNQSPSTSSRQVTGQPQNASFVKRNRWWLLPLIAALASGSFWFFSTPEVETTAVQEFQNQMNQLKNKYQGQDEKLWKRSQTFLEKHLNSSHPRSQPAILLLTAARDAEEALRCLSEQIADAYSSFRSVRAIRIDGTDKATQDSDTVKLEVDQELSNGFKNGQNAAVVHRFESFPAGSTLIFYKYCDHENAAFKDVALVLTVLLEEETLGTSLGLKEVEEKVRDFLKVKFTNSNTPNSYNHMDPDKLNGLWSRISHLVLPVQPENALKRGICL
Chain of Concanavalin-A (Canavalia ensiformis) (P02866 whole entry, looked up): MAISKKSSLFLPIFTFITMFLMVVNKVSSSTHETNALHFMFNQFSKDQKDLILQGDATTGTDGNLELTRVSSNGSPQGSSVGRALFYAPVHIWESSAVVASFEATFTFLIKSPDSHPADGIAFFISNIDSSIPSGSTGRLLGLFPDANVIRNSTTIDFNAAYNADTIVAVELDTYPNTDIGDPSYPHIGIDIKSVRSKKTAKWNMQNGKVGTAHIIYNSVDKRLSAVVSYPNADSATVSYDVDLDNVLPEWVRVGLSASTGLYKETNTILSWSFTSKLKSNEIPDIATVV
Chain of Alpha-bungarotoxin (Bungarus multicinctus) (P60615 whole entry, looked up): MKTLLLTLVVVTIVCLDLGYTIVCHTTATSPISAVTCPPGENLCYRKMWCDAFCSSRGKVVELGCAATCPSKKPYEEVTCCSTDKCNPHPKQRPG

Regarding `O=C1O[C@H](c2ccccc2)[C@H](c2ccccc2)N2[C@H]1[C@@H](C(=O)NC[C@H](O)c1ccccc1)[C@]1(C(=O)Nc3ccc(C#CC4=CCCCC4)cc31)[C@H]2c1ccccc1OCCO`, the composite z-score in [1] was found to be 1.06; in assay [3] it was 0.155; in [4] it was 1.42; in assay [5], 0.944; in [6], 0.0101; in assay [7], 0.328. Also, the composite z-score in [8] is 0.157; in assay [9] it was 1.02; in [10], 1.7; in [11] it was 0.395; in [13], 0.0527; in assay [14] it was -0.0614. For the same compound, the composite z-score is 0.343 in assay [15]; 1.32 in assay [16]; 0.522 in [17]; 1.32 in assay [18]; -0.0358 in [19]; 0.978 in assay [20]. This compound gave a z-score in assay [2] of -3.16. Further, in assay [12], the composite Z-score was 0.0371 (inactive).

Consider `CCCCC(O)C1C=CC2C(=O)N(C)C(=O)C2N1N1CCCCC1` (stereo not given), for which the composite z-score in [1] is 1.34; in assay [3], 0.462; in assay [4] it was 0.0471; in assay [5] it was -0.665; in assay [6], 0.0251; in assay [7], 0.156. The composite z-score in [8] is -0.294; in assay [9] it was 0.893; in assay [10], 1.16; in assay [11] it was 0.843; in assay [13], 0.291; in assay [14], 0.0675. Also, the composite z-score in assay [15] was found to be 0.821; in assay [16], 2.45; in [17], 0.536; in [18] it was 0.952; in assay [19], 0.372; in assay [20], 0.0635. In assay [2], this compound displayed a z-score of 0.0634. In addition, in [12], the composite Z-score is 0.257 (inactive).

For the compound `CC(c1ccccc1)C(O)C1C=CC2C(=O)N(c3ccccc3)C(=O)C2N1Nc1ccccc1` (stereo not given), the composite z-score is 1.5 in assay [1]; -0.0093 in assay [3]; 1.5 in assay [4]; 0.993 in assay [5]; -0.0758 in [6]; -0.0702 in assay [7]. For the same compound, the composite z-score was 1.44 in [8]; 1.11 in assay [9]; 1.98 in assay [10]; 1.01 in [11]; 0.298 in [13]; -0.112 in assay [14]. Moreover, the composite z-score was 0.493 in assay [15]; 3.12 in [16]; 0.426 in [17]; 1.34 in assay [18]; -0.298 in assay [19]; 1.11 in assay [20]. This compound also showed a z-score in assay [2] of -2.44. Moreover, the composite Z-score in assay [12] was 0.304 (inactive).

Regarding `CCCCCCc1nc(-c2ccc(-c3ccc(Cl)c(Cl)c3)o2)cc2c1[Si](C(C)C)(C(C)C)O[C@H]2c1ccccc1`, the composite z-score was -0.545 in assay [1]; -0.0324 in [3]; -0.365 in assay [4]; 0.077 in [5]; -0.264 in assay [6]; 0.0723 in assay [7]. Also, the composite z-score was -0.141 in assay [8]; -0.741 in assay [9]; 0.622 in assay [10]; 0.108 in assay [11]; -0.292 in [13]; -0.153 in [14]. In addition, the composite z-score in assay [15] was 0.739; in assay [16] it was 0.458; in [17], -0.418; in assay [18], -0.472; in assay [19] it was -0.517; in assay [20], -0.131. In [2], this compound registered a z-score of -0.674. The composite Z-score in assay [12] is 1.35 (inactive).

On to `CC(C)C(=C=CC[C@H](O)c1ccc(CO)o1)CCO`, for which the composite z-score is 1.21 in assay [1]; -0.0171 in assay [3]; -0.26 in assay [4]; -0.649 in assay [5]; -0.15 in assay [6]; -0.0793 in assay [7]. Also, the composite z-score in assay [8] is -0.0827; in assay [9] it was 0.843; in [10] it was 0.963; in assay [11], 0.906; in assay [13], -0.111; in assay [14], -0.148. Besides, the composite z-score was 0.756 in assay [15]; 0.514 in [16]; 0.792 in assay [17]; 0.856 in assay [18]; 0.0622 in assay [19]; 0.828 in assay [20]. Also, the z-score in assay [2] was -1.12. In addition, in assay [12], the composite Z-score is 0.304 (inactive).

`O=C1O[C@H](c2ccccc2)[C@H](c2ccccc2)N2[C@H]1[C@@H](C(=O)NC[C@H](O)c1ccccc1)[C@]1(C(=O)Nc3ccccc31)[C@H]2c1ccc(O)cc1`: the composite z-score was 0.69 in assay [1]; 0.733 in assay [3]; 1.06 in assay [4]; 0.659 in assay [5]; -0.124 in [6]; -0.138 in assay [7]. The composite z-score was 0.293 in assay [8]; 0.825 in assay [9]; 0.771 in assay [10]; 0.626 in [11]; -0.0328 in [13]; -0.0629 in assay [14]. Also, the composite z-score was determined as 0.66 in [15]; 1.19 in assay [16]; 0.463 in [17]; 0.959 in [18]; 1.23 in assay [19]; 1.01 in assay [20]. In assay [2], this compound yielded a z-score of -0.705. Also, the composite Z-score in assay [12] was -0.35 (inactive).
